Experimental findings from PubChem BioAssay (EPA / NIEHS) are described below.

SMILES strings stand for the structures. “And” between values parts separate entries of the source, which are not always exact repeats. Equal values may be shown once. Some compounds were tested as several samples or in several runs, with calls that do not always agree. The source made the active and inactive calls. How the source made its calls: active means hit-call score of the fitted dose curve at least 0.9, where 1 is the maximum; inactive means score below 0.9.

Read-out in the test: Vascular cell adhesion molecule 1 (VCAM1), VCAM1 (gene 7412)
In words: BSK_hDFCGF_VCAM1: BioMAP Diversity Plus: hDFCGF Assay for Vascular cell adhesion molecule 1 (VCAM1) Biomarker Activity (AID 2283065). The conditions noted are these: primary human foreskin fibroblasts; actives raise or lower the signal. The procedure: BSK_hDFCGF is a cell-based, multiplexed-readout assay that uses foreskin fibroblast, a human skin primary cell, with measurements taken at 24 hours after chemical dosing in a 96-well plate.BSK_hDFCGF_VCAM1 is an assay component measured in the BSK_hDFCGF assay. It measures VCAM-1 antibody related to regulation of gene expression using ELISA technology.Data from the assay component BSK_hDFCGF_VCAM1 was analyzed into 1 assay endpoint. This assay endpoint, BSK_hDFCGF_VCAM1, was analyzed with bidirectional fitting relative to DMSO as the negative control and baseline of activity. Using a type of binding reporter, gain or loss-of-signal activity can be used to understand changes in the signaling as they relate to the gene VCAM1. Furthermore, this assay endpoint can be referred to as a primary readout, because this assay has produced multiple assay endpoints where this one serves a signaling function. To generalize the intended target to other relatable targets, this assay endpoint is annotated to the cell adhesion molecules intended target family, where the subfamily is Immunoglobulin CAM.
The levels of cell surface (or secreted, indicated by the prefix "s") biomarker endpoints were measured by ELISA. Overt cytotoxicity to cells in confluent adherent cultures (all systems other than the BT system) was assessed by measuring total protein levels using sulforhodamine B (SRB) staining in parallel cultures at the time of biomarker measurements, indicated as SRB endpoints. For proliferation assays for adherent cell types, individual cell types are cultured at sub-confluence and relative cell numbers quantified by SRB staining at time points optimized for each system (48 h: 3C and CASM3C systems; 72 h: BT and HDF3CGF systems; 96 h: SAg system). SRB was performed by staining cells with 0.1% SRB after fixation with 10% TCA and reading wells at 560 nm.Viability and proliferation of PBMC (T cells) was quantified by Alamar Blue reduction for the SAg and BT systems. For PBMC viability (referred to as PBMC Cytotoxicity within the assay endpoint names), cells were plated (75,000/well in a 96-well plate) and then chemical samples added for 1 h before addition of activators, SEB and TSST-1 (20 ng/mL final concentration each). Cells were incubated for 90 h. Then, Alamar Blue (20 uL/well) (Invitrogen, Cat DAL1100) was added for 6 h, and the plates were read with a fluorescence microplate reader at 546/580 nm (excitation/emission). For PBMC proliferation, cells were plated and activated as above but incubated for only 16 h prior to addition of Alamar Blue. Plates were read after 6 h.
`CCOC(=O)c1ccc(O)cc1`: the result was inactive.

For `CCCOC(=O)NCCCN(C)C`, the outcome was inactive.

For the compound `COCCO`, the result was inactive.

In the case of `COC(=O)c1ccccc1S(=O)(=O)NC(=O)Nc1nc(OC(F)F)cc(OC(F)F)n1`, the result was inactive.

For `CC(C)(C)[C@@H](O)[C@@H](Cc1ccc(Cl)cc1)n1cncn1`, the result was inactive.

`CCCCCCC(C)OC(=O)COc1nc(F)c(Cl)c(N)c1Cl` (stereo not given): the concentration at half-maximal activity (AC50) is 13.4 µM (active).

For the compound `CCCCC(CC)COC(=O)c1ccccc1C(=O)O` (stereo not given), the half-maximal activity concentration (AC50) was 10.2 µM (active).

For `CSC(=O)c1cccc2nnsc12`, the outcome was inactive.

Turning to `CC(C)(c1ccc(O)cc1)c1ccc(O)cc1`, the half-maximal activity concentration (AC50) is 8.38 µM (active) and the outcome was inactive.

Consider `CCC(O)=C1C(=O)CC(C(=O)O)CC1=O` (stereo not given), for which the result was inactive.

In the case of `CCOC(=O)C(C)Oc1ccc(Oc2cnc3cc(Cl)ccc3n2)cc1` (stereo not given), the outcome was inactive.

With `CCCCC(CC)CN1C(=O)C2C3C=CC(C3)C2C1=O` (stereo not given), the outcome was inactive.

For `CCCN(CCC)c1c([N+](=O)[O-])cc(C(F)(F)F)c(N)c1[N+](=O)[O-]`, the AC50 was 26.9 µM (active).

Regarding `CCCCOC(=O)C(C)Oc1ccc(Oc2ccc(C(F)(F)F)cn2)cc1` (stereo not given), the outcome was inactive.

For the compound `CCCOC(=O)c1ccc(C(=O)OCCC)nc1`, the result was inactive.

Take `C[C@]12C[C@H](O)[C@H]3[C@@H](CCC4=CC(=O)CC[C@@]43C)[C@@H]1CC[C@@H]2C(=O)CO`: the outcome was inactive.

For the compound `O=C(O)c1ccccc1`, the outcome was inactive.

On to `c1ccc(Nc2ccccc2)cc1`, for which the result was inactive.

Regarding `CCCCOC(=O)[C@@H](C)Oc1ccc(Oc2ccc(C(F)(F)F)cn2)cc1`, the result was inactive.

Take `C#C[C@]1(O)CC[C@H]2[C@@H]3CCC4=CC(=O)CC[C@@H]4[C@H]3CC[C@@]21CC`: the result was inactive.

Turning to `COC(=O)c1ccccc1C(=O)O`, the result was inactive.

For `CCN(CC)C(=O)c1cccc(C)c1`, the result was inactive.

Turning to `CC(=O)[C@H]1CC[C@H]2[C@@H]3CCC4=CC(=O)CC[C@]4(C)[C@H]3CC[C@]12C`, the outcome was inactive.

As for `C=CCOC(Cn1ccnc1)c1ccc(Cl)cc1Cl` (stereo not given), the result was inactive.

With `COC(=O)c1ccc(CNS(C)(=O)=O)cc1S(=O)(=O)NC(=O)Nc1nc(OC)cc(OC)n1`, the result was inactive.

On to `N#CSCSc1nc2ccccc2s1`, for which the AC50 was 1.37 µM (active) and 460 nM (active).

`CCCN(CCC)C(=O)SCC`: the outcome was inactive.

For the compound `C[C@]12CC[C@@H]3c4ccc(O)cc4C[C@@H](CCCCCCCCCS(=O)CCCC(F)(F)C(F)(F)F)[C@H]3[C@@H]1CC[C@@H]2O` (stereo not given in full), the result was inactive.

For the compound `CN(C)C(=O)Nc1ccc(Cl)c(Cl)c1`, the outcome was inactive.

On to `Oc1ccc(C(c2ccc(O)cc2)C(Cl)(Cl)Cl)cc1`, for which the AC50 is 20 µM (active).

As for `CCCCOCCOCCOCc1cc2c(cc1CCC)OCO2`, the result was inactive.

For `C#CCOC(=O)[C@@H](C)Oc1ccc(Oc2ncc(Cl)cc2F)cc1`, the result was inactive.

As to `CCOC(=O)NCCOc1ccc(Oc2ccccc2)cc1`, the result was inactive.

As to `COC(=O)c1cccc(C)c1S(=O)(=O)NC(=O)Nc1nc(OCC(F)(F)F)nc(N(C)C)n1`, the outcome was inactive.

For the compound `CCOC(=O)COc1cc(-n2ncc(C(F)(F)F)c(C)c2=O)c(F)cc1Cl`, the result was inactive.

Take `CCC(C)OC(=O)N1CCCCC1CCO` (stereo not given): the outcome was inactive.

Take `CCN(Cc1c(F)cccc1Cl)c1c([N+](=O)[O-])cc(C(F)(F)F)cc1[N+](=O)[O-]`: the result was inactive.

Regarding `S=C(S)NCCNC(=S)S.[Mn+2].[S-]C([S-])=NCCN=C([S-])[S-].[Zn+2]`, the result was inactive; the AC50 was 5.37 µM (active) and 12.4 µM (active).
